According to PubChem BioAssay (Tox21):
Several values for one entry are separate records, joined by “and”; a condition that tells them apart may be missing. Identical values can stand only once. Records with an inconclusive call do not appear. Entries that show only a call come without a potency. A structure can be active in one record and inactive in another. Activity calls are given as the source filed them. Unless noted, calls come from the whole dose curve; as a rule, active = well fitted curve in the direction sought with a large enough effect in the repeat runs; inconclusive = weak or mixed curves; inactive = no such curve, though single readings can be large; an effect the other way counts as inactive or inconclusive.

Tests used:
[1] = qHTS assay to identify small molecule agonists of H2AX (AID 1224845; active = well fitted activation curve with a large enough effect in the signal ratio in the repeat runs, not every such curve was filed as active; the % refers to the signal ratio)
How it was run: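 Wild-type CHO-K1 cells plated overnight, then exposed 3 hr at 37C to compounds at 15 concentrations (0.76% DMSO). Lysed, then HTRF anti-pH2AX(S139)-cryptate/anti-H2AX-d2 detection after 24 hr at room temperature; emissions 665 and 620 nm.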

[2] = qHTS assay to identify small molecule agonists of the hypoxia (HIF-1) signaling pathway (AID 1224846; active = well fitted activation curve with a large enough effect in the signal ratio in the repeat runs, not every such curve was filed as active; the % refers to the signal ratio)
How it was run: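 HRE-bla ME-180 beta-lactamase reporter cells in medium with 0.5% dialyzed FBS, pre-incubated 5 h then exposed to compounds 17 h at 37C, 5% CO2; reporter induction read with CCF4-AM FRET substrate.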

[3] = qHTS assay to identify small molecule agonists of H2AX - cell viability counter screen (AID 1224847; calls by dose curve; note: top concentration of the series differs between compounds; nearly all actives have a fitted effect of over 30% in size)
How it was run: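 Compounds tested at 15 concentrations were incubated 3 hr at 37C with wild-type CHO-K1 cells; cellular ATP-based luminescence (CellTiter-Glo) indicated viability.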

[4] = qHTS RealTime-Glo MT Cell Viability Assay in HepG2 cells - 24 hour (AID 1224867); note: nearly all actives have a fitted effect of over 50% in size
How it was run: (§1)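 HepG2 cells (600/well) were dispensed with RealTime-Glo reagents, incubated 5 h at 37 °C, then treated with compounds in DMSO for up to 40 h. Nonlytic NanoLuc luminescence reflecting viable cells was read at each stated time point.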

[5] = qHTS RealTime-Glo MT Cell Viability Assay in HEK293 cells - 32 hour (AID 1224868); note: top concentration of the series differs between compounds; nearly all actives have a fitted effect of over 50% in size
How it was run: (§2)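 HEK293 cells seeded with NanoLuc/prosubstrate reagent, rested 5 h at 37 C, then dosed and kept at 37 C up to 40 h. Nonlytic real-time luminescence from viable cells read at 0, 8, 16, 24, 32 and 40 h.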

[6] = A CellTox Green Cytotoxicity Assay to monitor cytotoxicity in HEK293 cells - 0 hour (AID 1224869); note: nearly all actives have a fitted effect of over 50% in size
How it was run: (§3)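 HEK293 cells, 600/well, were preincubated 5 hours and then exposed to compounds at 37 C for up to 40 hours. A cell-impermeant cyanine dye staining dead-cell DNA was read by fluorescence at 0, 8, 16, 24, 32 and 40 h time points.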

[7] = qHTS RealTime-Glo MT Cell Viability Assay in HepG2 cells - 40 hour (AID 1224870); note: nearly all actives have a fitted effect of over 50% in size
How it was run: (§4)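 HepG2 cells mixed with RealTime-Glo MT reagents (NanoLuc plus cell-permeant prosubstrate) were seeded at 600 cells/well, incubated 5 h at 37 C/5% CO2, then pinned with compounds in DMSO; nonlytic luminescence tracked viability during 40 h treatment.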

[8] = A CellTox Green Cytotoxicity Assay to monitor cytotoxicity in HEK293 cells - 40 hour (AID 1224871); note: nearly all actives have a fitted effect of over 45% in size; note: potency is the fitted concentration of half-maximal effect
How it was run: as §3

[9] = qHTS RealTime-Glo MT Cell Viability Assay in HEK293 cells - 16 hour (AID 1224872)
How it was run: as §2

[10] = qHTS RealTime-Glo MT Cell Viability Assay in HEK293 cells - 40 hour (AID 1224874); conditions: RealTime-Glo luminescence; max response: stronger effect = lower value; note: nearly all actives have a fitted effect of over 50% in size
How it was run: (§5)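 600 cells/well were plated with the nonlytic NanoLuc/prosubstrate reagent, pre-incubated 5 h, then given 23 nL of compound in DMSO. Incubation at 37 C for 40 h, with luminescence from viable-cell-reduced substrate read repeatedly from 0 h.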

[11] = A CellTox Green Cytotoxicity Assay to monitor cytotoxicity in HEK293 cells - 24 hour (AID 1224875); note: series mostly up to about 77 µM; nearly all actives have a fitted effect of over 45% in size
How it was run: as §3

[12] = A CellTox Green Cytotoxicity Assay to monitor cytotoxicity in HepG2 cells - 16 hour (AID 1224876); note: nearly all actives have a fitted effect of over 45% in size
How it was run: (§6)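 HepG2 cells, 600/well, preincubated 5 h with CellTox Green dye, then exposed to Tox21 compounds in DMSO at 37 C for up to 40 h. Dead-cell DNA fluorescence read at the indicated time point.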

[13] = A CellTox Green Cytotoxicity Assay to monitor cytotoxicity in HepG2 cells - 24 hour (AID 1224878); note: nearly all actives have a fitted effect of over 45% in size; note: potency is the fitted concentration of half-maximal effect
How it was run: as §6

[14] = A CellTox Green Cytotoxicity Assay to monitor cytotoxicity in HepG2 cells - 40 hour (AID 1224879); note: nearly all actives have a fitted effect of over 40% in size
How it was run: as §6

[15] = qHTS RealTime-Glo MT Cell Viability Assay in HEK293 cells - 0 hour (AID 1224880)
How it was run: as §5

[16] = A CellTox Green Cytotoxicity Assay to monitor cytotoxicity in HEK293 cells - 32 hour (AID 1224881); note: nearly all actives have a fitted effect of over 40% in size
How it was run: as §3

[17] = qHTS RealTime-Glo MT Cell Viability Assay in HepG2 cells - 32 hour (AID 1224877); note: nearly all actives have a fitted effect of over 55% in size
How it was run: as §1

[18] = qHTS RealTime-Glo MT Cell Viability Assay in HepG2 cells - 8 hour (AID 1224873); note: nearly all actives have a fitted effect of over 55% in size
How it was run: as §4

Compound	Potency [1]	outcome [2]	Potency [3]	Potency [4]	Potency [5]	Potency [6]	Potency [7]	Potency [8]	Potency [9]	max response [10]	Potency [11]	Potency [12]	Potency [13]	Potency [14]	outcome [15]	Potency [16]	Potency [17]	Potency [18]
CCCBr	inactive	inactive	inactive	inactive	inactive	inactive	inactive	inactive	inactive	-3.27% (inactive)	inactive	inactive	inactive	inactive	inactive	inactive	–	–
CCCCC#N	inactive	inactive	inactive	inactive	inactive	inactive	inactive	inactive	inactive	–	inactive	inactive	inactive	inactive	inactive	inactive	inactive	–
CCN(C(C)=O)c1cccc(-c2ccnc3c(C#N)cnn23)c1	inactive	inactive	inactive	inactive	inactive	inactive	inactive	inactive	inactive	-13.6% (inactive)	inactive	inactive	inactive	inactive	inactive	inactive	inactive	–
CCOP(=S)(OCC)SCSc1cc(Cl)ccc1Cl	inactive	inactive	inactive	inactive	inactive	inactive	inactive	inactive	inactive	0.23% (inactive)	inactive	inactive	inactive	inactive	inactive	inactive	inactive	–
O=C(O)CCCOc1ccc(Cl)cc1Cl	inactive	inactive	inactive	inactive	inactive	–	inactive	inactive	inactive	28.1% (inactive) and -0.413% (inactive)	inactive	inactive	inactive	inactive	inactive	inactive	inactive	inactive
C=CC(C)(CCC=C(C)C)OC(=O)c1ccccc1N (centres undefined)	inactive	inactive	inactive	inactive	inactive	inactive	inactive	inactive	inactive	–	inactive	inactive	inactive	inactive	inactive	inactive	inactive	inactive
c1ccc2c(c1)-c1cccc3cccc-2c13	inactive	inactive	inactive	inactive	inactive	inactive	inactive	inactive and 43.6 µM (active)	inactive	-7% (inactive) and -12.1% (inactive)	inactive	inactive	inactive	inactive	inactive	inactive	inactive	–
C=CC(=O)OCC	inactive	inactive	inactive	inactive	inactive	inactive	inactive	inactive	inactive	-11.3% (inactive)	inactive	inactive	inactive	inactive	inactive	inactive	–	inactive
CCc1cnc(C2=NC(C)(C(C)C)C(=O)N2)c(C(=O)O)c1 (centres undefined)	inactive	inactive	inactive	inactive	inactive	–	inactive	inactive	inactive	1.73% (inactive) and 22.4% (inactive)	inactive	inactive	inactive	inactive	inactive	inactive	inactive	inactive
Cc1ccc2c(C)cccc2c1	inactive	inactive	inactive	inactive	inactive	–	inactive	inactive	inactive	4.4% (inactive)	inactive	inactive	inactive	inactive	inactive	inactive	inactive	inactive
CNC(=O)Oc1cccc(N=CN(C)C)c1	inactive	inactive	inactive	inactive	inactive	inactive	inactive	inactive	inactive	7.04% (inactive)	inactive	inactive	inactive	inactive	inactive	inactive	inactive	–
CCCCC(CC)CO[N+](=O)[O-] (centres undefined)	inactive	inactive	inactive	inactive	inactive	inactive	inactive	inactive	inactive	-1.82% (inactive)	inactive	inactive	inactive	inactive	inactive	inactive	inactive	–
C[N+]1(CCC(C(N)=O)(c2ccccc2)c2ccccc2)CCCCC1	inactive	inactive	inactive	inactive	inactive	inactive	inactive	inactive	inactive	0.771% (inactive)	inactive	inactive	inactive	inactive	inactive	inactive	–	inactive
Cc1nc(N(C)C)nc(OC(=O)N(C)C)c1C	inactive	inactive	inactive	inactive	inactive	inactive	inactive	inactive	inactive	–	inactive	inactive	inactive	inactive	inactive	inactive	inactive	inactive
OCC1CO1 (centres undefined)	inactive	inactive	inactive	inactive	inactive	inactive	inactive	inactive	inactive	0.843% (inactive) and 1.08% (inactive)	inactive	–	44.4 µM (active)	–	inactive	inactive	inactive	–
CCC(C)(C)O	inactive	inactive	inactive	inactive	inactive	inactive	inactive	inactive	inactive	6.83% (inactive)	inactive	inactive	inactive	inactive	inactive	inactive	–	inactive
CON(C)C(=O)Nc1ccc(Cl)cc1	inactive	inactive	inactive	inactive	inactive	–	inactive	inactive	inactive	-13.1% (inactive)	inactive	inactive	inactive	inactive	inactive	inactive	inactive	inactive
O=C(N/N=C/c1ccc([N+](=O)[O-])o1)c1cc([N+](=O)[O-])cc([N+](=O)[O-])c1O	inactive	inactive	inactive	inactive	inactive	inactive	inactive	inactive	inactive	8.45% (inactive)	inactive	inactive	inactive	inactive	inactive	inactive	inactive	–
CC(C)C1(C)N=C(c2ncccc2C(=O)O)NC1=O (centres undefined)	inactive	inactive	inactive	inactive	inactive	inactive	inactive	inactive	inactive	–	inactive	inactive	inactive	inactive	inactive	inactive	inactive	inactive
